The values below come from the supplement of paper PMC7411054.

What all share (conditions): treatment time: 24 h
Assay [1] relates to A549-ACTB-RAB5A. Briefly: lowest phenotypically active concentration; higher = less potent. The gist of the method: (§1)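 Cells from fifteen gene-edited reporter lines (A549, HepG2 and WPMY1) were treated for 24 h at 0.3, 1, 3 or 9 µM and imaged live, four wells per condition. Features were normalised per well to solvent control wells. A condition deviated if ≥3 of 4 wells passed the 95th percentile of control Euclidean distances and was reproducible if its median replicate Pearson correlation beat the 95th percentile of non-replicates; phenotypic activity needed both.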

For assay [2], the system named is A549-CANX-COX4. Described as above. The gist of the method:
as §1

In assay [3] the test system is A549-GM130-SQSTM1. Described as above. In a few lines: as §1
Assay [4] deals with A549-TP53BP1-CLTA. The description is as above. In a few lines:
as §1

Assay [5] has as its system A549-TUBA1B-RELA. Described as above. In a few lines: as §1
Assay [6] relates to HepG2-GM130-SQSTM1. The assay is described as above. In a few lines:
as §1

For assay [7], the system named is A549-ACTB-RAB5A. The assay can be described thus: phenotypically active (imaging signature differs from DMSO and reproducible) at any of 0.3-9 uM (binary (1 = active, 0 = inactive)); higher = active. The gist of the method:
as §1

For assay [8], the system named is A549-CANX-COX4. Described as above. The gist of the method:
as §1

For assay [9], the system named is A549-GM130-SQSTM1. The assay is described as above. The gist of the method: as §1
Assay [10] has as its system A549-TP53BP1-CLTA. The description is as above. In a few lines: as §1
For assay [11], the system named is A549-TUBA1B-RELA. The description is as above. In a few lines:
as §1

For assay [12], the system named is HepG2-ACTB-RAB5A. The description is as above. In a few lines:
as §1

Assay [13] deals with HepG2-CANX-COX4. The assay is described as above. In a few lines: as §1
In assay [14] the test system is HepG2-GM130-SQSTM1. The description is as above. In a few lines: as §1
The subject of assay [15] is HepG2-TP53BP1-CLTA. The description is as above. In a few lines:
as §1

Assay [16] concerns HepG2-TUBA1B-RELA. The description is as above. In a few lines: as §1
The subject of assay [17] is WPMY1-CANX-COX4. Described as above. The gist of the method:
as §1

In assay [18] the test system is WPMY1-GM130-SQSTM1. The description is as above. The gist of the method:
as §1

In assay [19] the test system is WPMY1-TP53BP1-CLTA. The assay is described as above. In a few lines: as §1
The subject of assay [20] is WPMY1-TUBA1B-RELA. The description is as above. The gist of the method: as §1

SMILES strings stand for the structures. Counter-ions that a name gives are not always drawn.

In the case of `CNC(=O)c1ccccc1Sc1ccc2c(/C=C/c3ccccn3)n[nH]c2c1` [Axitinib], the “lowest phenotypically active concentration” value in assay [1] was determined as 1 µM; in assay [2] it was 9 µM; in assay [3], 1 µM; in assay [4], 3 µM; in [5] it was 1 µM; in [6] it was 3 µM. The phenotypically active in assay [7], in assay [8], in assay [9], in assay [10], in assay [11] and in [12] was 1 (active) each time. Besides, the phenotypically active in assay [13], in [14], in assay [15], in assay [16], in assay [17] and in [18] was 1 (active) each time. In addition, the phenotypically active in assay [19] and in assay [20] was 1 (active) each time.

Take `Nc1ncnc2c1c(-c1cnc3[nH]ccc3c1)nn2C1CCCC1`: the “lowest phenotypically active concentration” value was at most 0.3 µM in assay [1]; 1 µM in [2]; at most 0.3 µM in assay [3]; at most 0.3 µM in assay [4]; at most 0.3 µM in assay [5]; at most 0.3 µM in assay [6]. Moreover, the phenotypically active in assay [7], in assay [8], in assay [9], in assay [10], in assay [11] and in assay [12] was 1 (active) throughout. For the same compound, the phenotypically active in [13], in assay [14], in assay [15], in [16], in [17] and in [18] was 1 (active) throughout. Besides, the phenotypically active in assay [19] and in assay [20] was 1 (active) each time.

On to `Cc1c(C(=O)N2CCOc3ccc(-c4ccc(N)nc4)cc3C2)ccc(S(C)(=O)=O)c1F`, for which the “lowest phenotypically active concentration” value in assay [1] stood at 1 µM; in [2] it was 3 µM; in assay [3], 3 µM; in assay [4] it was 3 µM; in assay [5] it was 1 µM; in assay [6], 3 µM. In addition, the phenotypically active in [7], in assay [8], in [9], in [10], in [11] and in assay [12] was 1 (active) in each case. The phenotypically active in assay [13], in assay [14], in assay [15], in [16], in assay [17] and in assay [18] was 1 (active) in each case. Also, the phenotypically active in [19] and in assay [20] was 1 (active) in each case.

For `O=C(CCCCSc1nc(-c2ccc(-c3ccccc3)cc2)cc(=O)[nH]1)NO`, the “lowest phenotypically active concentration” value was at most 0.3 µM in assay [1]; 1 µM in [2]; at most 0.3 µM in assay [3]; at most 0.3 µM in assay [4]; at most 0.3 µM in assay [5]; at most 0.3 µM in assay [6]. In addition, the phenotypically active in assay [7], in assay [8], in [9], in assay [10], in [11] and in assay [12] was 1 (active) in each case. The phenotypically active in assay [13], in [14], in [15], in [16], in assay [17] and in assay [18] was 1 (active) each time. Moreover, the phenotypically active in assay [19] and in assay [20] was 1 (active) in each case.

For `Cc1ccc2nc(NCCN)c3ncc(C)n3c2c1`, the “lowest phenotypically active concentration” value in assay [1] is 3 µM; in assay [2] it was 9 µM; in assay [3], 3 µM; in [4] it was 3 µM; in assay [5], 3 µM; in assay [6], 3 µM. Moreover, the phenotypically active in [7], in assay [8], in assay [9], in assay [10], in assay [11] and in assay [12] was 1 (active) in each case. In addition, the phenotypically active in assay [13], in assay [14], in assay [15], in assay [16], in assay [17] and in [18] was 1 (active) each time. In addition, the phenotypically active in [19] and in assay [20] was 1 (active) each time.

Regarding `COc1ccc(C[C@H](N)C(=O)N[C@H]2[C@@H](O)[C@H](n3cnc4c(N(C)C)ncnc43)O[C@@H]2CO)cc1` [Puromycin dihydrochloride], the “lowest phenotypically active concentration” value in [1] was at most 0.3 µM; in assay [2] it was 1 µM; in assay [3] it was 1 µM; in assay [4], 1 µM; in assay [5], 1 µM; in assay [6] it was at most 0.3 µM. For the same compound, the phenotypically active in assay [7], in [8], in assay [9], in assay [10], in assay [11] and in assay [12] was 1 (active) in each case. The phenotypically active in assay [13], in [14], in [15], in assay [16], in assay [17] and in assay [18] was 1 (active) in each case. For the same compound, the phenotypically active in assay [19] and in [20] was 1 (active) in each case.
